Measurements taken from PMC7826789 (International Journal of Molecular Sciences, 2021).

Tested on: ABL1(H396P)-phosphorylated
Conditions: Compound Concentration (nM):1000
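Also: KINOMEscan scanMAX binding as percent activity remaining versus control; lower means stronger binding.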

Point of comparison: CC(C)COC(=O)c1ccc2c(c1)/C(=C/Nc1ccc(S(N)(=O)=O)cc1)C(=O)N2 [GW416981X], “Percent Control” value 100%. Against it:
- NS(=O)(=O)c1ccc(N/N=C2\C(=O)Nc3ccc(Cl)cc32)cc1 [GW280670X] — the same, 100%
- COc1cccc(-c2c[nH]c3c(N/N=C/c4ccncc4)ncnc23)c1 [GW814408X] — lower, 0.2%
- COc1ccccc1-c1cc(/C=C2\C(=O)Nc3ncc(Br)cc32)cc(Br)c1O [GW442130X] — lower, 85%
- CC1=C(C(=O)Nc2ccc3[nH]ncc3c2)C(c2ccc(Cl)c(Cl)c2)CC(=O)N1 (stereo not drawn) [GSK299115A] — lower, 95%
- COc1ccc(COc2ccc(Cc3cnc(N)nc3N)cc2OC)cc1 [GW632580X] — lower, 86%
- COc1cc(C=NNc2ncnc3c2cnn3-c2ccccc2)ccc1O [GW513184X] — lower, 26%
- Cl.O=C(O[C@H]1CN[C@H](C#Cc2cc3ncnc(Nc4ccc5c(cnn5Cc5ccccc5)c4)c3s2)C1)N1CCOCC1 [GSK200398A] — lower, 90%

Tested on: ABL1(M351T)-phosphorylated
Conditions: Compound Concentration (nM):1000

Point of comparison: CN(C)c1cc2c(Nc3ccc4c(cnn4Cc4ccccc4)c3)ncnc2cn1 [GW282974X], “Percent Control” value 100%. Against it:
- COc1cc(/C=N/Nc2ncnc3[nH]ncc23)ccc1O [GW578748X] — lower, 0%
- NS(=O)(=O)c1ccc(N/N=C2\C(=O)Nc3ccc(-c4cnco4)cc32)cc1 [GW276655] — lower, 92%
- CN1CCN(C(=O)c2ccc(NC(=O)Nc3ccc(N(C)c4ccnc(Nc5ccc(CS(C)(=O)=O)cc5)n4)cc3)cc2)CC1.Cl [GW830263A] — lower, 20%
- CCS(=O)(=O)c1ccc(OC)c(Nc2ncc(-c3cccc(OC)c3)o2)c1 [GW580509X] — lower, 6.5%
- Cl.O=S1CCN(Cc2ccc(-c3ccc4ncnc(Nc5ccc(OCc6ccccc6)c(F)c5)c4c3)o2)CC1 [GW576924A] — the same, 100%
- CC1=C(C(=O)Nc2ccc3[nH]ncc3c2)C(c2ccc3ccccc3c2)CC(=O)N1 (stereo not drawn) [GSK270822A] — lower, 80%
- COc1ccc2c(-c3ccnc(Nc4cccc(OC(F)(F)F)c4)n3)cnn2n1 [GW810372X] — lower, 97%
- Cl.O=C(Nc1ccc(Oc2ccc3[nH]c(NC(=O)c4ccco4)nc3c2)cc1)Nc1cc(C(F)(F)F)ccc1F [GW683134A] — lower, 22%
- CCS(=O)(=O)c1ccc(OC)c(Nc2ncc(-c3cccc(F)c3)o2)c1 [GW621970X] — lower, 6.6%
- COc1cc(C)c(N(C)C(=O)CN(C)C)cc1Nc1nc(Nc2cccc(F)c2C(N)=O)c2cc[nH]c2n1 [GSK2219385] — the same, 100%
- Cl.c1ccc(Cc2nc3ccc(Nc4ncnc5ccccc45)cc3[nH]2)cc1 [GR269666A] — the same, 100%
- COc1ccc2[nH]c3c4[nH]c5ccc(OC)cc5c4c4c(c3c2c1)C(=O)NC4=O [GW296115X] — lower, 68%
- CCn1c(-c2nonc2N)nc2c(C#CC(C)(C)O)nc(OCCNC)cc21.Cl [GSK949675] — the same, 100%
- CN(C)CCNC(=O)Nc1ccc(N(C)c2ccnc(Nc3ccc(CS(C)(=O)=O)cc3)n2)cc1.Cl [GW830900A] — lower, 73%
- NS(=O)(=O)c1ccc(N/N=C2\C(=O)Nc3ccc(C(=O)NCCc4c[nH]cn4)cc32)cc1 [GW300660X] — the same, 100%
- C[C@@H](Oc1cc(-n2cnc3ccc(OC4CCN(C)CC4)cc32)sc1C(N)=O)c1ccccc1Cl [GSK579289A] — lower, 80%
- NS(=O)(=O)c1ccc(Nc2ncc(-c3ccccc3)o2)cc1 [GW572399X] — lower, 83%
- Cc1cc(O)cc(C)c1/C=C/c1cncc(C(N)=O)c1 [GW435821X] — lower, 15%
- COc1ccc2cc(-c3c(-c4ccncc4)nc(-c4ccc(S(C)(=O)=O)cc4C)n3C)ccc2c1 [SB-633825] — lower, 81%
- COc1cc2ncn(-c3cc(O[C@H](C)c4ccccc4Cl)c(C(N)=O)s3)c2cc1OC [GSK237701A] — lower, 56%
- COC(=O)Nc1nc2ccc(Oc3ccc(NC(=O)Nc4cc(C(F)(F)F)ccc4F)cc3)cc2s1.Cl [GW693917A] — lower, 12%
- COc1cc2ncnc(Nc3ccc4c(cnn4Cc4ccccc4)c3)c2cc1OC.Cl [GW282449A] — the same, 100%
- C/C(Nc1ccc(S(N)(=O)=O)cc1)=C1/C(=O)Nc2ccccc21 [GW335962X] — lower, 82%
- Cl.O=C(Nc1ccc(Oc2ccc3[nH]c(NC(=O)c4ccccc4)nc3c2)cc1)Nc1cc(C(F)(F)F)ccc1F [GW709042A] — lower, 62%
- CCc1ccc(Oc2nccc(-c3c(-c4ccc(F)cc4)ncn3C3CCNCC3)n2)cc1 [SB-242719] — lower, 98%
- COc1cc(N2CCN(C(C)C)CC2)ccc1Nc1nc(Nc2ccc(F)cc2C(=O)NC[C@@H](O)CO)c2cc[nH]c2n1 [GSK1392956A] — lower, 97%
- O=C(Nc1n[nH]c2nc(-c3ccc(O)cc3)c(Br)cc12)C1CC1 [SB-725317] — lower, 33%
- O=C1Nc2ccc(C(=O)c3ccco3)cc2C1=Cc1cc(Cl)c(O)c(Cl)c1 [GW406108X] — lower, 70%
- COc1cccc(-n2ncc3c(N/N=C/c4ccncc4)ncnc32)c1 [GW784752X] — lower, 0%
- NS(=O)(=O)c1ccc(N/N=C2\C(=O)Nc3ccc(C(=O)NCc4ccncc4)cc32)cc1 [GW300657X] — lower, 91%
- Nc1ncnc2occ(-c3ccc(NC(=O)Nc4cc(C(F)(F)F)ccc4F)cc3)c12 [GW770249X] — lower, 45%
- NS(=O)(=O)c1ccc(N/N=C2\C(=O)Nc3ccc(Cl)cc32)cc1 [GW280670X] — the same, 100%
- COc1cccc(-c2c[nH]c3c(N/N=C/c4ccncc4)ncnc23)c1 [GW814408X] — lower, 0.3%
- COc1ccccc1-c1cc(/C=C2\C(=O)Nc3ncc(Br)cc32)cc(Br)c1O [GW442130X] — the same, 100%
- CC(C)COC(=O)c1ccc2c(c1)/C(=C/Nc1ccc(S(N)(=O)=O)cc1)C(=O)N2 [GW416981X] — the same, 100%
- CC1=C(C(=O)Nc2ccc3[nH]ncc3c2)C(c2ccc(Cl)c(Cl)c2)CC(=O)N1 (stereo not drawn) [GSK299115A] — lower, 87%
- COc1ccc(COc2ccc(Cc3cnc(N)nc3N)cc2OC)cc1 [GW632580X] — lower, 85%
- COc1cc(C=NNc2ncnc3c2cnn3-c2ccccc2)ccc1O [GW513184X] — lower, 25%
- Cl.O=C(O[C@H]1CN[C@H](C#Cc2cc3ncnc(Nc4ccc5c(cnn5Cc5ccccc5)c4)c3s2)C1)N1CCOCC1 [GSK200398A] — the same, 100%
